# Measured values from PubChem BioAssay AID651998 (The Scripps Research Institute Molecular Screening Center, 2013).
# Test system: LYPLA1
# Assay: LYPLA1 enzyme kinetics with inhibitors – biochemical, substrate-based fluorescence, Ki, Km, late-stage follow-up (AID 651998)
# Settings: recombinant LYPLA1, resorufin acetate hydrolysis fluorescence, Ki from Cheng-Prusoff
compound,measurement,value
O=C(CN1CCN(C(=O)c2ccco2)CC1)Nc1cc(C(F)(F)F)ccc1Cl,Ki,300 nM
